Test results: the supplement of paper PMC11732987, “Enantioselective OTUD7B fragment discovery through chemoproteomics screening and high-throughput optimisation” (Communications Chemistry, 2025)

Tests used:
Assay in all cases: log2 ratio of Biotin-Ahx-Ub-VS probe labelling (fragment/DMSO); higher = less target engagement (more negative = stronger competition), active = hit call of the paper (q ≤ 0.05, log2 ratio ≤ -1)
Settings in all cases: compound concentration: 200 uM; treatment time: 3 h
USP34 = USP34 (UniProt Q70CQ2)
How it was run: (§1)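 Each value is an average log2 ratio of fragment to vehicle, tested by unpaired t-test. The underlying Spectronaut label-free quantities were global-median-normalised, and only proteins with ≥2 unique peptides were included. Triplicate HEK293T lysate samples (495 µg) were exposed to fragment at 200 µM or vehicle for 3 h, then to Biotin-Ahx-Ub-VS at 0.5 µM final for 1 h, before NeutrAvidin enrichment of labelled DUBs, LysC and trypsin digestion, and diaPASEF LC-MS/MS.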

USP36 = biological target: T1, USP36 (UniProt Q9P275)
T1 sequence (whole entry): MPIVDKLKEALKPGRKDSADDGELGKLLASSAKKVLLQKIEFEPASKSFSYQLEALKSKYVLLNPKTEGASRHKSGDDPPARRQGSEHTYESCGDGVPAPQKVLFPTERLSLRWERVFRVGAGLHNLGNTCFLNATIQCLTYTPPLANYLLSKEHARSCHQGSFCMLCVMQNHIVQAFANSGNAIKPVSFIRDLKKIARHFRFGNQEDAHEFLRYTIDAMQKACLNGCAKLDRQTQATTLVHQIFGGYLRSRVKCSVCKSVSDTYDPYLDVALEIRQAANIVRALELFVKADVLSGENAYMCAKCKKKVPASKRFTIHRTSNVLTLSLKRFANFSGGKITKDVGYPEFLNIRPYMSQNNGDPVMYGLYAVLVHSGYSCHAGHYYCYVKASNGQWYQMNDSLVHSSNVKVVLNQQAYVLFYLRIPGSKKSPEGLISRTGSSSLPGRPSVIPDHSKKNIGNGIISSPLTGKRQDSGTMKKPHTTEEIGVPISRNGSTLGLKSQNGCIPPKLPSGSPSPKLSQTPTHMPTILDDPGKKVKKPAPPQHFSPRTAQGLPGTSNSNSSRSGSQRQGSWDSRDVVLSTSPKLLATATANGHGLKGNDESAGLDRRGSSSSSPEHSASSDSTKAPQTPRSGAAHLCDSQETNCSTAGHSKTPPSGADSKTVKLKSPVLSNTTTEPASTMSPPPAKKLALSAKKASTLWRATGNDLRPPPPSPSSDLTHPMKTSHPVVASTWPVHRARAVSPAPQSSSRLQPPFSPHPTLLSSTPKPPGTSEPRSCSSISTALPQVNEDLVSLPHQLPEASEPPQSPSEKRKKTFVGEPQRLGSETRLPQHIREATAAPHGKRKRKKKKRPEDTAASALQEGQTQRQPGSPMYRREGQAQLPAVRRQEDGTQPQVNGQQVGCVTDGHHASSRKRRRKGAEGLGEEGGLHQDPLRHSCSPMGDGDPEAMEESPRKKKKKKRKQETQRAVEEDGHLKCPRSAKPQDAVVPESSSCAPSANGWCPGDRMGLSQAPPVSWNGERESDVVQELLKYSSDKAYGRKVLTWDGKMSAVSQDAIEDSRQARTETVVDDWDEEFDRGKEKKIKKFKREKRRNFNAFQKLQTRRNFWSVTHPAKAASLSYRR
How it was run: as §1

USP38 = biological target: T2, USP38 (UniProt Q8NB14)
T2 sequence (whole entry): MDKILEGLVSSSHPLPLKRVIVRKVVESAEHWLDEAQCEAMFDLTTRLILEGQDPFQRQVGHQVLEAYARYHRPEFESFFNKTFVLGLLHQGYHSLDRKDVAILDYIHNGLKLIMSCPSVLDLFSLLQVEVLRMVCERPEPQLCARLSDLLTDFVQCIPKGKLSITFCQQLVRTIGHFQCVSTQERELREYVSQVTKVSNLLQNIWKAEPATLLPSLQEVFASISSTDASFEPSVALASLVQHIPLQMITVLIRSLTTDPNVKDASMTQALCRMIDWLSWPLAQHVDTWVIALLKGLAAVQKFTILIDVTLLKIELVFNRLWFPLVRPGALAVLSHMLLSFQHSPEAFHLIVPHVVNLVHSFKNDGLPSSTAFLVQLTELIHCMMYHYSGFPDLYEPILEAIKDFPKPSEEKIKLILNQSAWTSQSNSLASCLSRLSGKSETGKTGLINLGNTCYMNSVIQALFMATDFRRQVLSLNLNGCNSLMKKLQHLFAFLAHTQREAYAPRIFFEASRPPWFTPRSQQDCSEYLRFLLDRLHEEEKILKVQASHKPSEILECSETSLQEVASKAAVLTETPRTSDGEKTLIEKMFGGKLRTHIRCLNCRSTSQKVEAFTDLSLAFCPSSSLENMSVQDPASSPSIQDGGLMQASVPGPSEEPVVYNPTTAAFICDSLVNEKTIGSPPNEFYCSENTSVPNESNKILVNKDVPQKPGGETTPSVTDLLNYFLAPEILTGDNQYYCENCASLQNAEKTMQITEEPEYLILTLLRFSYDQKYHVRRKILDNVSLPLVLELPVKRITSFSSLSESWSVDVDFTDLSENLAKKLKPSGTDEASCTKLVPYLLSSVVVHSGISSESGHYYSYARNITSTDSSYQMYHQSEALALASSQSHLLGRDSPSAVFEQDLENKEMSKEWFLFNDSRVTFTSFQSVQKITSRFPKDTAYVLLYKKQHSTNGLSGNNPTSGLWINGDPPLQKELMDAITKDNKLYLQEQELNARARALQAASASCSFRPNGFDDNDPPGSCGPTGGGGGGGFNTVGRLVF
How it was run: as §1

USP39 = biological target: T3, USP39 (UniProt Q53GS9)
T3 sequence (whole entry): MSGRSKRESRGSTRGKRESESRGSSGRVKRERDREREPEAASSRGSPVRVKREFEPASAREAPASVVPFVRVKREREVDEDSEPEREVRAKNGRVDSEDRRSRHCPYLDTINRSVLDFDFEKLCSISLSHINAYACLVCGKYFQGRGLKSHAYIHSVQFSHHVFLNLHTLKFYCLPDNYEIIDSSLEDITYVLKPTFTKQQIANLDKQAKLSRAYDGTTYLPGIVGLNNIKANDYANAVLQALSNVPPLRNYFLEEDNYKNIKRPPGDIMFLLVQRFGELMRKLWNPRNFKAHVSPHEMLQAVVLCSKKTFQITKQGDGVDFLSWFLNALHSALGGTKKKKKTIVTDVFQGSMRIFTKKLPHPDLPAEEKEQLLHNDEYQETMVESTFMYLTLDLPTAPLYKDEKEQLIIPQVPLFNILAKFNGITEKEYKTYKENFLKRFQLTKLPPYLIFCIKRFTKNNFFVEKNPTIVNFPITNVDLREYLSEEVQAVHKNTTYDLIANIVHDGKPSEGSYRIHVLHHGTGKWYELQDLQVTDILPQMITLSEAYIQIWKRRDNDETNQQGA
How it was run: as §1

USP4 = biological target: T4, USP4 (UniProt Q13107)
T4 sequence (whole entry): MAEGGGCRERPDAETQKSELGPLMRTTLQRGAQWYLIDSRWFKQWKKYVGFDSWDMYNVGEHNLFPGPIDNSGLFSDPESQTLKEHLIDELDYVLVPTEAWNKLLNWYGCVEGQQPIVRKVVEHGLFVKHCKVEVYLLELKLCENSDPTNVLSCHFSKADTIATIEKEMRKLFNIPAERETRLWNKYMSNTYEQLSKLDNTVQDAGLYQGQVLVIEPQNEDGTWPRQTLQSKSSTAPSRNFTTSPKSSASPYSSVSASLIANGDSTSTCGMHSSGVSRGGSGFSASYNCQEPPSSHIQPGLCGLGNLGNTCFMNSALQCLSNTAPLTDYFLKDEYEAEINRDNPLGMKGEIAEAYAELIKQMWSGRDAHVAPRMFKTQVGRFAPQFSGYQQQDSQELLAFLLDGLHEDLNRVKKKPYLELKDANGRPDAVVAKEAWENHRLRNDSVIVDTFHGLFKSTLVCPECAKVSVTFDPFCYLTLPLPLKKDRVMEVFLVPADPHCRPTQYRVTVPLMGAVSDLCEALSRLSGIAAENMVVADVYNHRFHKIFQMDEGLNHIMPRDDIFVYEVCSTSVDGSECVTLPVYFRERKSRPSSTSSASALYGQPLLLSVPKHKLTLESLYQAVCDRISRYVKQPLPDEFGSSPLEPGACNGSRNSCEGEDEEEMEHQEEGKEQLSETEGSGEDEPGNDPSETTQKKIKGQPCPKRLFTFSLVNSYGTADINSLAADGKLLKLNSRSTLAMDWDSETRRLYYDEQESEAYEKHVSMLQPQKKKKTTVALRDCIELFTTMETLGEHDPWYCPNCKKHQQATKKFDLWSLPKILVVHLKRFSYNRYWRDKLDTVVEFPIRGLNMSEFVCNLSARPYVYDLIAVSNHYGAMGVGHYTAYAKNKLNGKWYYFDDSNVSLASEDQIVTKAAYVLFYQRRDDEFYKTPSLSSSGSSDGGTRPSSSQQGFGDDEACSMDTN
How it was run: as §1

Measured: log2 ratio of Biotin-Ahx-Ub-VS probe labelling

USP34, sequence (Q70CQ2 whole entry, the tested form may be a part): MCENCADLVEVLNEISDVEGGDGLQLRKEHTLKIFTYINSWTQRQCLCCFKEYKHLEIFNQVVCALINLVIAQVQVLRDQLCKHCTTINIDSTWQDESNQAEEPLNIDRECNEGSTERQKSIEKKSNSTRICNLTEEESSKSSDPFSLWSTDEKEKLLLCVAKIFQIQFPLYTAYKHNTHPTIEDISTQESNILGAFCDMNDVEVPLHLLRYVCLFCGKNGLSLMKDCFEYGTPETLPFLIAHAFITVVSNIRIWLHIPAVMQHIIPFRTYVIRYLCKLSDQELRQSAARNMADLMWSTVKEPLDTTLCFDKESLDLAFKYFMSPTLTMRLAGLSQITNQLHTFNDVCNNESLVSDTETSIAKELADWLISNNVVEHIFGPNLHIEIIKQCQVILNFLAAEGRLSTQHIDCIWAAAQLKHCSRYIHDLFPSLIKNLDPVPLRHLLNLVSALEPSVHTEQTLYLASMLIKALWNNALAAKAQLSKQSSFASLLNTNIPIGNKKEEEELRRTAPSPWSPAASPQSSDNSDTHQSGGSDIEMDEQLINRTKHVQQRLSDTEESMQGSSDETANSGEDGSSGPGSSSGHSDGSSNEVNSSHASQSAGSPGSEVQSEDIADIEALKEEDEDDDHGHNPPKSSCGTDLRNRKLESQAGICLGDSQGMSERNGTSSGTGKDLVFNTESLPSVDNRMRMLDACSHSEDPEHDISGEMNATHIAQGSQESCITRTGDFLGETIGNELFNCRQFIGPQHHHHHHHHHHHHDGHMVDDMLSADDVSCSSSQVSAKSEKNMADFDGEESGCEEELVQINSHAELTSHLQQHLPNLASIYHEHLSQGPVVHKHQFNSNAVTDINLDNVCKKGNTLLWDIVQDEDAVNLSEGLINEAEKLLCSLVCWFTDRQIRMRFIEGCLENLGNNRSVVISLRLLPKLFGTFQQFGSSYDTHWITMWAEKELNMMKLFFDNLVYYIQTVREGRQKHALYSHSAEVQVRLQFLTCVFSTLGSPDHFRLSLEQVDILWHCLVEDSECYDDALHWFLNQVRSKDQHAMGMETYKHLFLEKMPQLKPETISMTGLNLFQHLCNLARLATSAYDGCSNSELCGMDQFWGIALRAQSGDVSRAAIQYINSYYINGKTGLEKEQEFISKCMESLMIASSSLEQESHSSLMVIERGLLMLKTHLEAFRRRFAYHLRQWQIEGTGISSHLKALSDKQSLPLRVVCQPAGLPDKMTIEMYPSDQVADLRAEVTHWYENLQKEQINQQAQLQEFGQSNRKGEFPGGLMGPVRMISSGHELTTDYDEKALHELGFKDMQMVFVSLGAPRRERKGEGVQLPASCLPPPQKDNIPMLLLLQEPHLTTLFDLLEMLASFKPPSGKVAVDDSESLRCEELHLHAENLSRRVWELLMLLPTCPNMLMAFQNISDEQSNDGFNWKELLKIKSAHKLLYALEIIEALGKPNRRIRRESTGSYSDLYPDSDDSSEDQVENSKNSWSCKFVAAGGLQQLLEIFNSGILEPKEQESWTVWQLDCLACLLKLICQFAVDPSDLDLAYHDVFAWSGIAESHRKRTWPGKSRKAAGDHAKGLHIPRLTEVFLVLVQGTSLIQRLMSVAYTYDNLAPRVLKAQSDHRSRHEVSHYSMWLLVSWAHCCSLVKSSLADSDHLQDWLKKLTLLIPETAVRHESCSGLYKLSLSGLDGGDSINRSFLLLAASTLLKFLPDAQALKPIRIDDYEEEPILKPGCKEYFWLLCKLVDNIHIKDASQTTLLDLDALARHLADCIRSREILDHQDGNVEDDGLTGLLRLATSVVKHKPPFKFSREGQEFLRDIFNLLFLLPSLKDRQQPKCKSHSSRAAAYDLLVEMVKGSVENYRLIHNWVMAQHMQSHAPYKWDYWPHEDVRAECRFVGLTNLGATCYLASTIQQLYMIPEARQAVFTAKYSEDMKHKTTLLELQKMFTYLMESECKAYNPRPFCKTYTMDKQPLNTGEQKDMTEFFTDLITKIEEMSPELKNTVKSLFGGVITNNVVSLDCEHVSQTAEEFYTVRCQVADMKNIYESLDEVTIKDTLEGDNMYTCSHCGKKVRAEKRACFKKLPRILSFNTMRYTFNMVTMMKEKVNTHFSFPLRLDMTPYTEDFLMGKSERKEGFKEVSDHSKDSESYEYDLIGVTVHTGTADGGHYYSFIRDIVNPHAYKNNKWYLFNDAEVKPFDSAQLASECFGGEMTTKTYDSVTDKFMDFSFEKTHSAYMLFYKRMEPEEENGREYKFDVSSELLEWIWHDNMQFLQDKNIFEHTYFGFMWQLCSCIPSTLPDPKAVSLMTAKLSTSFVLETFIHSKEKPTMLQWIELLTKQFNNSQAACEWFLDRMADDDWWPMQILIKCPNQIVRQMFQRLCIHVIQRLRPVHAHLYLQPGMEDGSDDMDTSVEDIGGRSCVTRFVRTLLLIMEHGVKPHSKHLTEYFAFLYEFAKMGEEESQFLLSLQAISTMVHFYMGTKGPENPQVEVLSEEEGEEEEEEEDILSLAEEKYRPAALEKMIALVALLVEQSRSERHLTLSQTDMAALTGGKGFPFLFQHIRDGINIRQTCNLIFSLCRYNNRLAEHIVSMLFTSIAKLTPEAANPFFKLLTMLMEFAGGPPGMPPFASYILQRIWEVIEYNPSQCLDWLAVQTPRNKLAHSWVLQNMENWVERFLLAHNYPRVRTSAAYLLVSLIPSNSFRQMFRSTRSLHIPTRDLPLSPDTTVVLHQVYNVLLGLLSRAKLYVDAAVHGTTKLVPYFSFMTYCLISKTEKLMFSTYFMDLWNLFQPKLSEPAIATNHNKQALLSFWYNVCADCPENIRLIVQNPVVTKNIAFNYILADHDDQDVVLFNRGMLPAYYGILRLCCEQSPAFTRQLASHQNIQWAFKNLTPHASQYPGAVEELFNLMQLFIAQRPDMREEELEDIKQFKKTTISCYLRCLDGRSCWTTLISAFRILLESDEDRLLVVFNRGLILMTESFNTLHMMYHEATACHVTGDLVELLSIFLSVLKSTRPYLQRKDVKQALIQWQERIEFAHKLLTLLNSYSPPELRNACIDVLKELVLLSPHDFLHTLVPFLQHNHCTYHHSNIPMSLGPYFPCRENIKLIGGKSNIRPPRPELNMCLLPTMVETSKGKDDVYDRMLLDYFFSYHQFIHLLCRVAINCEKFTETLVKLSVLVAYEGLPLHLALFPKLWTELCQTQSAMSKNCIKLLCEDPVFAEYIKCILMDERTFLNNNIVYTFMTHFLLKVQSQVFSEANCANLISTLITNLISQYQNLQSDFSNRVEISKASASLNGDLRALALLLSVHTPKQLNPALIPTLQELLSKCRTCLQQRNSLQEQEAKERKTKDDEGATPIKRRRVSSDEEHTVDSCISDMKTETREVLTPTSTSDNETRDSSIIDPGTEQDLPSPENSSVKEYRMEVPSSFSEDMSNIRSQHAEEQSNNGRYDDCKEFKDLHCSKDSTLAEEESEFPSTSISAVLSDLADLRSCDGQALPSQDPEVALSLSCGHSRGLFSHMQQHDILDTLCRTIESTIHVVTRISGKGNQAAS

C/C(=C\CNC(=O)CCl)c1cnn(C)c1.Cl
inactive: USP34 -0.267 | USP36 -0.266 | USP38 -0.227 | USP39 0.0033 | USP4 -0.395
